Experimental data taken from PubChem BioAssay.
For some assays here: Potency and affinity values are given separately. The source made the active and inactive calls. Unless noted, the rule behind the calls is not given here.

Columns and labels:
[1] = antimalarial activity against Dd2 strain (AID 2302;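 active = growth inhibition above 50% at the single 2 µM test dose, taken to imply half-maximal potency below 2 µM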;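 note: 0% = DMSO untreated growth and 100% = chloroquine plus artemisinin killed control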); settings: P. falciparum Dd2 in RBCs, LDH growth readout, 72 h; at 2 µM; stronger effect = higher value
[2] = HepG2 cytotoxicity, primary screen, cytotoxicity control for P. falciparum antimalarial project, cell-based, ATP luminescence (AID 2303;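 active = inhibition above 50%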;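 note: 0% = DMSO wells and 100% = digitonin-killed cells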); settings: HepG2 viability, 24-48 h, at 10 µM, stronger effect = higher value
[3] = target: L-lactate dehydrogenase (Plasmodium falciparum (isolate CDC / Honduras)) (UniProt Q27743); assay: PfLDH activity inhibition – cell lysate, 3D7 strain, counter-screen for P. falciparum growth inhibition project (AID 2304);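 note: 0% = vehicle and 100% = reference inhibitor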; settings: P. falciparum 3D7 crude extract, LDH APAD/NBT absorbance; at 2 µM; stronger effect = higher value
Chain of L-lactate dehydrogenase (Plasmodium falciparum (isolate CDC / Honduras)) (Q27743 whole entry, looked up): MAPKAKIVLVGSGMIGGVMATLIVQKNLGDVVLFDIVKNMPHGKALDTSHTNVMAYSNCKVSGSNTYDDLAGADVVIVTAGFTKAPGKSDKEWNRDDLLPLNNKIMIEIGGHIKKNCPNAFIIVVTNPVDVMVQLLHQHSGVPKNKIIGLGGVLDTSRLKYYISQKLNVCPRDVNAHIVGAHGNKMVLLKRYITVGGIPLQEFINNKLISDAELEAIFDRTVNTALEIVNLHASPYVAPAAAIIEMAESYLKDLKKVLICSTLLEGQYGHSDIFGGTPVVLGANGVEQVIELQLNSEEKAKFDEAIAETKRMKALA

[4] = inhibition of 3D7 malaria parasite growth – strain 3D7 (AID 2306);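 note: 0% = DMSO wells and 100% = chloroquine plus artemisinin control wells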; settings: P. falciparum 3D7 erythrocytic growth, LDH absorbance, 72 h; at 2 µM; stronger effect = higher value
[5] = target: Calcium-dependent protein kinase 1 (Plasmodium falciparum (isolate 3D7)) (UniProt P62344); assay: PfCDPK1 kinase inhibitors, biochemical, TCAMS library (AID 1159585; cut-off not given, nearly all actives have IC50 up to about 0.98 µM;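 note: inhibitors leave more ATP so luminescence rises with inhibition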); settings: recombinant PfCDPK1, Kinase-Glo ATP depletion luminescence
Chain of Calcium-dependent protein kinase 1 (Plasmodium falciparum (isolate 3D7)) (P62344 whole entry, looked up): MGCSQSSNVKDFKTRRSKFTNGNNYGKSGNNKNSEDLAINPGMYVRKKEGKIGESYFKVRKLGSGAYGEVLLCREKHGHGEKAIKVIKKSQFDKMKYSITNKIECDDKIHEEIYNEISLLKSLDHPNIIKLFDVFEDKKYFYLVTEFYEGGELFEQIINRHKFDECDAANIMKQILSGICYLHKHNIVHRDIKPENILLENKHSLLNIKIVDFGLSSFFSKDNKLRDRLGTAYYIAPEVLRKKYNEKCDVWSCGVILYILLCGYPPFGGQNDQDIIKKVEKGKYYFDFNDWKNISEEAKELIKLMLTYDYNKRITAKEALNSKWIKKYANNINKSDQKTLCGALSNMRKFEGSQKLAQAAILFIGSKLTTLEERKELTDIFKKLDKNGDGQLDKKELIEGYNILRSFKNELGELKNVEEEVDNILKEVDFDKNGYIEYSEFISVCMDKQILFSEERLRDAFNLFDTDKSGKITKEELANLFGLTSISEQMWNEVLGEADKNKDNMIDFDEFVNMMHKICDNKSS

[6] = target: Plasmodium falciparum protein kinase 6 (PK6, PF3D7_1337100) (UniProt Q8IDW1); assay: PfPK6 kinase inhibitors, biochemical, TCAMS library (AID 1159586); settings: recombinant PfPK6, Kinase-Glo ATP depletion luminescence
Chain of Plasmodium falciparum protein kinase 6 (PK6, PF3D7_1337100) (Q8IDW1 1-305): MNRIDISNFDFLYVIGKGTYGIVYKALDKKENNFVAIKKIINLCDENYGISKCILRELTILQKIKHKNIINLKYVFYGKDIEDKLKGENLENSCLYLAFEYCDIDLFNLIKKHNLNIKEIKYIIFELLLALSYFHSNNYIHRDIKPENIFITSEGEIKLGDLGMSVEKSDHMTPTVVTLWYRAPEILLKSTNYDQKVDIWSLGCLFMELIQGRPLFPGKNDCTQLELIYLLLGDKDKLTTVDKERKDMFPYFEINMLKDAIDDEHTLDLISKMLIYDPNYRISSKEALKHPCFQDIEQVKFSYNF

[7] = target: Protein kinase 7 (PK7), Plasmodium falciparum 3D7 (PF3D7_0213400) (UniProt Q7YTF7); assay: inhibition of Plasmodium PK7 catalytic activity – biochemical, TCAMS antimalarial set, Kinase-Glo luminescence (AID 1159587); settings: recombinant PfPK7, Kinase-Glo ATP depletion luminescence
Chain of Protein kinase 7 (PK7), Plasmodium falciparum 3D7 (PF3D7_0213400) (Q7YTF7 1-343): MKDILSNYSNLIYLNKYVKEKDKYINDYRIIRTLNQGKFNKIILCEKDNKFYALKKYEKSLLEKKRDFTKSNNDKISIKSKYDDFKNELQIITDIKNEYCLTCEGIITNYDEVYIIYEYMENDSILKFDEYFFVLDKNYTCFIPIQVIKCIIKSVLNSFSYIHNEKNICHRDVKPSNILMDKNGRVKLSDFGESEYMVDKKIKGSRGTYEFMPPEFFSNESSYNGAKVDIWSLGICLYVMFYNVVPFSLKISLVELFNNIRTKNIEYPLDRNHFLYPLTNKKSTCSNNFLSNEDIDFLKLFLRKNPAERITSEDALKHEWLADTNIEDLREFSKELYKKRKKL

[8] = target: Calcium-dependent protein kinase 4 (Plasmodium falciparum (isolate 3D7)) (UniProt Q8IBS5); assay: PfCDPK4 kinase inhibitors, biochemical, TCAMS library (AID 1159588; cut-off not given, nearly all actives have IC50 up to about 0.91 µM); settings: recombinant PfCDPK4, Kinase-Glo ATP depletion luminescence
Chain of Calcium-dependent protein kinase 4 (Plasmodium falciparum (isolate 3D7)) (Q8IBS5 whole entry, looked up): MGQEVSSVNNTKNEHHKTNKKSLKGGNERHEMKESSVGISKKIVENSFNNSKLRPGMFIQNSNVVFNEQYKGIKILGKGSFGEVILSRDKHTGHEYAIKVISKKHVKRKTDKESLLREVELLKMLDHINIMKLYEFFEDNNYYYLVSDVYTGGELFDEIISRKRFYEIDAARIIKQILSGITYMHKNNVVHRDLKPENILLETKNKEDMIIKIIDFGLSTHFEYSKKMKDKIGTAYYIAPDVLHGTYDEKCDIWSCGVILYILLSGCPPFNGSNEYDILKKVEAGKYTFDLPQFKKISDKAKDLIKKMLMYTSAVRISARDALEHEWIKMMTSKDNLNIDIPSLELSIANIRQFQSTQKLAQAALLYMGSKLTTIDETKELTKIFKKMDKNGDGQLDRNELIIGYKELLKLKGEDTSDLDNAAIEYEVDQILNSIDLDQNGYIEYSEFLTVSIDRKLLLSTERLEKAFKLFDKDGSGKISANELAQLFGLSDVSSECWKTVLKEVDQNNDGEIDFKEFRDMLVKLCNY

Cc1nnsc1C(=O)Nc1cccc(-c2ccc(-c3nc4ccc(F)cc4[nH]3)s2)c1
active: inhibition [2] 62% | growth inhibition [4] 89%
inactive: growth inhibition [1] 22% | inhibition [3] 4% | outcome [5] | outcome [6] | outcome [7] | outcome [8]

CC(C)CCN(Cc1cncn1Cc1cccc(Cl)c1)C(=O)c1cncc(-c2ccccc2)c1
inactive: growth inhibition [1] -1% | inhibition [2] 9% | inhibition [3] -2% | outcome [5] | outcome [6] | outcome [7] | outcome [8]
active: growth inhibition [4] 99%

CCCCCN1CCCCC(NS(=O)(=O)c2ccc(C(=O)Nc3cccc(C(F)(F)F)c3)cc2)C1 (stereo not given)
active: growth inhibition [4] 93%
inactive: growth inhibition [1] 2% | inhibition [2] 14% | inhibition [3] -2% | outcome [5] | outcome [6] | outcome [7] | outcome [8]

CC(=O)c1ccccc1C(=O)N1CCOc2ccc(C(O)C(c3ccccc3)c3ccccc3)cc2C1 (stereo not given)
inactive: inhibition [2] 10% | inhibition [3] 3% | outcome [5] | outcome [6] | outcome [7] | outcome [8]
active: growth inhibition [1] 98% | growth inhibition [4] 96%

CCC(C)CC(=O)Nc1ccc(OC)c(S(=O)(=O)N[C@@H]2CCN(C#N)C2)c1 (stereo not given in full)
inactive: inhibition [2] 16% | inhibition [3] 0% | outcome [5] | outcome [6] | outcome [7] | outcome [8]
active: growth inhibition [1] 77% | growth inhibition [4] 94%

CCOCc1cn(CC(=O)c2ccc(-c3ccccc3)cc2)c(C)nc1=N
active: growth inhibition [1] 72% | growth inhibition [4] 93%
inactive: inhibition [2] 13% | inhibition [3] 5% | outcome [5] | outcome [6] | outcome [7] | outcome [8]

O=c1cc(NC[C@@H]2CCC[C@@H]2NCc2ccc(Cl)c(Cl)c2)[nH]c2ccccc12
inactive: inhibition [2] 9% | inhibition [3] -1% | outcome [5] | outcome [6] | outcome [7] | outcome [8]
active: growth inhibition [1] 75% | growth inhibition [4] 100%

Cc1cnc(NCC2CCCCC2)nc1N[C@@H](CC(C)C)C(=O)Nc1ccccc1
active: growth inhibition [1] 55% | growth inhibition [4] 96%
inactive: inhibition [2] 12% | inhibition [3] -2% | outcome [5] | outcome [6] | outcome [7] | outcome [8]

CC(C)CCN1CCCN(Cc2cccc(NC(=O)c3cc4ccccc4s3)c2)CC1
inactive: growth inhibition [1] 8% | inhibition [2] 34% | inhibition [3] 1% | outcome [5] | outcome [6] | outcome [7] | outcome [8]
active: growth inhibition [4] 96%

C=CCOC(=O)N1CCC(CNCc2cccc(-c3cccc(-c4nc5c(C)cccc5[nH]4)c3)c2)C1 (stereo not given)
active: growth inhibition [1] 69% | growth inhibition [4] 102%
inactive: inhibition [2] 22% | inhibition [3] -2% | outcome [5] | outcome [6] | outcome [7] | outcome [8]

CCN(CC)CCN(Cc1ccc(-c2ccc(C(F)(F)F)cc2)cc1)C(=O)Cn1c(CCc2ccc(F)c(F)c2F)nc(=O)c2ccccc21
inactive: inhibition [2] 38% | inhibition [3] -10% | outcome [5] | outcome [6] | outcome [7] | outcome [8]
active: growth inhibition [1] 66% | growth inhibition [4] 97%

COc1ccc(-c2nc(NCc3ccccc3)c3cc(OC)c(OC)cc3n2)cc1
active: growth inhibition [1] 100% | growth inhibition [4] 101%
inactive: inhibition [2] 15% | inhibition [3] -1% | outcome [5] | outcome [6] | outcome [7] | outcome [8]

CCC(=O)N1CCc2cc(Br)cc(S(=O)(=O)N3CC(C)CC(C)C3)c21 (stereo not given)
active: growth inhibition [1] 84% | growth inhibition [4] 85%
inactive: inhibition [2] 5% | inhibition [3] -3% | outcome [5] | outcome [6] | outcome [7] | outcome [8]

CC1c2cccc(O)c2CCN1CCc1ccc(Cl)c(Cl)c1 (stereo not given)
inactive: inhibition [2] 18% | inhibition [3] -1% | outcome [5] | outcome [6] | outcome [7] | outcome [8]
active: growth inhibition [1] 99% | growth inhibition [4] 102%

CC(C)c1ccc(CN2CCC(CNC(=O)c3cc(-c4cccc(C(F)(F)F)c4)cs3)C2)cc1 (stereo not given)
inactive: inhibition [2] 36% | inhibition [3] 5% | outcome [5] | outcome [6] | outcome [7] | outcome [8]
active: growth inhibition [1] 60% | growth inhibition [4] 99%

COc1ccc2c(NN=Cc3ccc(F)cc3)ccnc2c1
inactive: inhibition [2] 14% | inhibition [3] -4% | outcome [5] | outcome [6] | outcome [7] | outcome [8]
active: growth inhibition [1] 99% | growth inhibition [4] 100%

CCCCCN1CCCN(Cc2cccc(NC(=O)c3ccc(-c4ccccc4)cc3)c2)CC1
active: growth inhibition [4] 95%
inactive: growth inhibition [1] 15% | inhibition [2] 23% | inhibition [3] 6% | outcome [5] | outcome [6] | outcome [7] | outcome [8]

O=C(NC(c1ccccc1)c1ccccc1)C(c1cc2ccccc2o1)N1CCN(C(c2ccccc2)c2ccccc2)CC1 (stereo not given)
active: growth inhibition [1] 78% | growth inhibition [4] 95%
inactive: inhibition [2] -1% | inhibition [3] -1% | outcome [5] | outcome [6] | outcome [7] | outcome [8]

O=C(Nc1ccc(Br)c(Cl)c1)c1cc([N+](=O)[O-])cc2cn[nH]c12
inactive: inhibition [2] 49% | inhibition [3] -1% | outcome [5] | outcome [6] | outcome [7] | outcome [8]
active: growth inhibition [1] 63% | growth inhibition [4] 99%

CC1(C)N=C(N)N=C(N)N1c1ccc(Cl)c(Cl)c1
inactive: inhibition [3] 0% | outcome [5] | outcome [6] | outcome [7] | outcome [8]
active: growth inhibition [1] 56% | inhibition [2] 67% | growth inhibition [4] 95%

Cc1cccc2[nH]c(-c3ccc(-c4cccc(CN5CCCC5CN)c4)cc3)nc12 (stereo not given)
inactive: growth inhibition [1] 32% | inhibition [2] 7% | inhibition [3] 3% | outcome [5] | outcome [6] | outcome [7] | outcome [8]
active: growth inhibition [4] 91%

COc1ccc2nccc(NN=Cc3ccc(F)cc3)c2c1
inactive: inhibition [2] 2% | inhibition [3] -2% | outcome [5] | outcome [6] | outcome [7] | outcome [8]
active: growth inhibition [1] 54% | growth inhibition [4] 98%

O=C(Cc1cccc(Cl)c1)Nc1cccc(-c2c[nH]c3nc(Nc4ccccc4)ncc23)c1
inactive: inhibition [2] 5% | inhibition [3] -2% | outcome [5] | outcome [6] | outcome [7] | outcome [8]
active: growth inhibition [1] 70% | growth inhibition [4] 99%

Cc1cccc(C)c1CNc1ccnc2ccccc12
inactive: growth inhibition [1] 10% | inhibition [3] -1% | outcome [5] | outcome [6] | outcome [7] | outcome [8]
active: inhibition [2] 59% | growth inhibition [4] 92%

CCCN(CC1CC1)c1ncc(-c2cccc(CNCc3ccccc3O)c2)cn1
inactive: inhibition [2] 15% | inhibition [3] -8% | outcome [5] | outcome [6] | outcome [7] | outcome [8]
active: growth inhibition [1] 98% | growth inhibition [4] 97%

CN(C)CCN(C)Cc1cccc(-c2ccc3c(Nc4ccc(F)cc4Cl)ccnc3c2)c1
inactive: inhibition [3] 0% | outcome [5] | outcome [6] | outcome [7] | outcome [8]
active: growth inhibition [1] 100% | inhibition [2] 53% | growth inhibition [4] 101%

CS(=O)(=O)CCCNCc1ccc(-c2cc3c(Nc4ccc(OCc5ccccc5)cc4)ncnc3cn2)o1
active: growth inhibition [4] 87%
inactive: growth inhibition [1] 16% | inhibition [2] 10% | inhibition [3] -8% | outcome [5] | outcome [6] | outcome [7] | outcome [8]

COCCN1CCC(N(CC2(O)CCN(c3ccc(C(F)(F)F)cc3)CC2)C(=O)Cn2c(SCc3cccc(F)c3F)cc(=O)c3ccccc32)CC1
active: growth inhibition [1] 75% | growth inhibition [4] 94%
inactive: inhibition [2] 29% | inhibition [3] 5% | outcome [5] | outcome [6] | outcome [7] | outcome [8]

Cc1ccc(NC(=O)c2ccc(NCCCN(C)Cc3ccccc3)c([N+](=O)[O-])c2)cc1F
inactive: inhibition [2] 12% | inhibition [3] -7% | outcome [5] | outcome [6] | outcome [7] | outcome [8]
active: growth inhibition [1] 61% | growth inhibition [4] 101%

COc1ccc(NC(=O)c2c(NC(=O)c3cccs3)sc3c2CCCC3)cc1
inactive: growth inhibition [1] 4% | inhibition [2] 4% | inhibition [3] 1% | outcome [5] | outcome [6] | outcome [7] | outcome [8]
active: growth inhibition [4] 97%

NC(=O)c1ccc(C(=O)Nc2cccc(-c3ccc(-c4nc5ccc(C(F)(F)F)cc5[nH]4)cc3)c2)cc1
inactive: growth inhibition [1] 31% | inhibition [2] 35% | inhibition [3] -1% | outcome [5] | outcome [6] | outcome [7] | outcome [8]
active: growth inhibition [4] 100%

COc1cccc2sc(Nc3nc(-c4ccccn4)cs3)nc12
active: growth inhibition [1] 76% | growth inhibition [4] 94%
inactive: inhibition [2] 41% | inhibition [3] 4% | outcome [5] | outcome [6] | outcome [7] | outcome [8]

CN(C)CC(=O)Nc1cccc(Nc2nccc(NCC(O)c3ccccc3)n2)c1 (stereo not given)
inactive: growth inhibition [1] 3% | inhibition [2] 30% | inhibition [3] -5% | outcome [5] | outcome [6] | outcome [7] | outcome [8]
active: growth inhibition [4] 102%

CCNc1cc(C(=O)N[C@@H](Cc2ccccc2Cl)[C@H](O)CNC(C)CCCC(C)C)cc(N2CCCCS2(=O)=O)c1 (stereo not given in full)
inactive: inhibition [2] 12% | inhibition [3] 2% | outcome [5] | outcome [6] | outcome [7] | outcome [8]
active: growth inhibition [1] 62% | growth inhibition [4] 97%

FC(F)(F)c1cccc(-c2cc(NCCCn3ccnc3)nc(-c3ccncc3)n2)c1
active: growth inhibition [1] 100% | inhibition [2] 50% | growth inhibition [4] 101%
inactive: inhibition [3] 5% | outcome [5] | outcome [6] | outcome [7] | outcome [8]

COC(=O)c1ccc(OCC(O)CO)cc1O (stereo not given)
inactive: growth inhibition [1] 23% | inhibition [2] 4% | inhibition [3] 5% | outcome [5] | outcome [6] | outcome [7] | outcome [8]
active: growth inhibition [4] 101%

NC1CCCN(Cc2cccc(-c3ccc(-c4nc5ccc(C(F)(F)F)cc5[nH]4)cc3)c2)C1 (stereo not given)
inactive: inhibition [2] 47% | inhibition [3] -3% | outcome [5] | outcome [6] | outcome [7] | outcome [8]
active: growth inhibition [1] 96% | growth inhibition [4] 99%

CC1(C)[C@H]2CC[C@]1(C)CN(CC(O)Cn1c3ccccc3c3cc(I)ccc31)C2 (stereo not given in full)
inactive: inhibition [2] -7% | inhibition [3] 1% | outcome [5] | outcome [6] | outcome [7] | outcome [8]
active: growth inhibition [1] 82% | growth inhibition [4] 94%

O=C(/C=C/c1ccc(Cl)c(Cl)c1)NCC[C@@H]1C[C@H]1CCN1CCC(c2c[nH]c3ccccc23)CC1
active: inhibition [2] 98% | growth inhibition [4] 96%
inactive: growth inhibition [1] 22% | inhibition [3] -8% | outcome [5] | outcome [6] | outcome [7] | outcome [8]

COc1ccc(C2CCN(CCN3CCC(NC(=O)c4cccc(-c5ccncc5)c4)CC3)CC2)c(OC)c1
inactive: growth inhibition [1] 24% | inhibition [2] 7% | inhibition [3] -6% | outcome [5] | outcome [6] | outcome [7] | outcome [8]
active: growth inhibition [4] 94%
